Cruzain inh noDet – inhibitors of Trypanosoma cruzi cruzain without detergent; P25779; Potency, µM, without a hit: max response, negative = inhibition, hits mostly inhibitors; 2.3% of 200,000 active; purified cruzain, Z-FR-AMC fluorescence, no detergent;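 also: plate controls were enzyme without inhibitor for no effect and buffer without enzyme for full effect; nearly all actives have a fitted effect of over 40% in size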
Target sequence (P25779 123-467 limits assumed): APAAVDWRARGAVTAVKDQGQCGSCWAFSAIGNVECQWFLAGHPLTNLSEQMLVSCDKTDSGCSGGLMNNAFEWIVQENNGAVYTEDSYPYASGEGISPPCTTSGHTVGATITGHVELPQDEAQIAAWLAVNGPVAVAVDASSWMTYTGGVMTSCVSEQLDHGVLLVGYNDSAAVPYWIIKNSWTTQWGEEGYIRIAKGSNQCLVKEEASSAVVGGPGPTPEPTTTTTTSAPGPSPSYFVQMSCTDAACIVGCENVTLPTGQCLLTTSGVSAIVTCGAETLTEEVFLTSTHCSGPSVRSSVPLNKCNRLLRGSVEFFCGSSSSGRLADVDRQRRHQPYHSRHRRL
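Detergent-free condition (0.00005% Triton X-100) in acetate buffer pH 5.5 with DTT. 1.5 nM enzyme and compound were pre-mixed 15 min, then 2 uM Z-FR-AMC substrate added; reaction progress from fluorescence change between first and third reads (60 s).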
Cruzain inh Det – cruzain (T. cruzi) inhibition with detergent; purified cruzain, Z-FR-AMC fluorescence, 0.01% Triton; AID 1478; Potency, µM, without a hit: max response, negative = inhibition, actives largely listed as inhibitors; 0.43% of 200,000 active; P25779;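 also: plate controls were neutral wells for no effect and buffer without enzyme for full effect; nearly all actives have a fitted effect of over 40% in size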
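Steps: dispense cruzain (1.5 nM final) in acetate buffer pH 5.5 with DTT and 0.01% Triton X-100; pin-transfer compounds; incubate 15 min RT; add Z-FR-AMC (2 uM final); read fluorescence every 30 s, using the 60 s intensity change.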
The depositor's hits bear a star; ? = inconclusive. Rows were chosen to be rich in hits. Some 2.5% of all compounds tested hit in one or more screens of this group. Calls follow the shape of the dose curve; as a rule, active = well fitted curve in the direction sought with a large enough effect; inconclusive = small, poorly fitted or top-dose-only effect, or another doubt; inactive = no such curve, though single readings can be large; an effect the other way counts as inactive or inconclusive. Potency is read from the fitted curve at half-maximal effect.

SMILES	Cruzain inh noDet	Cruzain inh Det
Cc1c(C(=O)NCc2ccc3c(c2)OCO3)oc2ccc(S(=O)(=O)N3CCCCC3)cc12	?	3%
Cc1ccc(C(=O)N/N=C/c2ccc(-c3ccccc3[N+](=O)[O-])o2)cn1	1%	-10%
CCCN1C(=O)/C(=C\C=C2/C=CN(CC)c3ccccc32)SC1=S	-8%	-6%
Cc1ccc(C)c2c1[nH]c1ccccc12	9%	-11%
COC(=O)c1c(NC(=O)COC(=O)CCS(=O)(=O)c2ccc(C)cc2)sc(C)c1C	9%	-7%
Cc1cc(-c2ccc(N=Nc3cc(S(=O)(=O)O)c4ccccc4c3N)c(C)c2)ccc1N=Nc1cc(S(=O)(=O)O)c2ccccc2c1N	?	7.9µM*
COc1ccc(S(=O)(=O)N(C)c2ccc(OCC(=O)Nc3cc(C)on3)cc2)cc1	-7%	-1%
FC(F)(F)c1ccc(C2=Nc3ccccc3NC(c3cccs3)=N2)cc1	9%	-9%
Cc1sc2nc(SCC(=O)NCc3ccco3)n(Cc3ccccc3)c(=O)c2c1C	4%	-3%
CSc1ccc(CCNC(=O)c2ccc(-c3nc(COc4ccccc4)c(C)o3)cc2)cc1	3%	-2%
CCN1CCN(c2ccc(NC(=O)Cc3ccccc3)cc2)CC1	4%	4%
N#Cc1cccc(NC(=O)c2nc(-c3ccccc3)n(-c3ccccc3)n2)c1	-9%	1%
O=C(COC(=O)c1cc(-c2ccccc2)nc2ccccc12)Nc1ccc2c(c1)OCO2	?	-4%
O=C(Nc1nc2ccc(Cl)cc2s1)c1ccco1	?	-3%
CCOc1ccccc1NC(=O)CC1Nc2ccccc2NC1=O (configuration not stated)	?	-9%
COc1ccccc1N=Cc1nc(-c2ccccc2)oc1OC(C)=O	20µM*	25µM*
C/C(=N/NC(=O)c1cc(-c2cccc([N+](=O)[O-])c2)n[nH]1)c1ccc(Cl)cc1	6.3µM*	0%
Cc1ccccc1Cn1c(CCCNC(=O)C2CCCCC2)nc2ccccc21	-6%	-8%
CCCCc1ccc(NC(=O)c2ccc3c(c2)CCN3S(=O)(=O)c2ccccc2)cc1	?	-2%
Cc1ccc(NC(=O)c2nnn(CC(=O)Nc3ccc(C)c(Cl)c3)c2N)c(C)c1	10µM*	1%
c1ccc(Nc2ncnc3ccc(-c4ccc5c(c4)OCO5)cc23)cc1	-20%	-2%
CC(C)c1ccc(C2Sc3ccccc3NC3=C2C(=O)c2ccccc23)cc1 (configuration not stated)	10µM*	-4%
Cc1cccc(NC(=O)/C(=C\c2ccc([N+](=O)[O-])o2)NC(=O)c2ccc(Cl)cc2)c1	-20%	-3%
Cc1nn(C(=O)c2cccs2)c(C)c1CN1C(=O)c2ccccc2C1=O	20µM*	1%
COc1cccc(C(=O)Nc2ccc(-n3nncc3-c3ccc(Br)cc3)cc2)c1OC	-8%	-1%
SMILES	Cruzain inh noDet	Cruzain inh Det
CCOC(=O)CSc1nc2sc(C)c(C)c2c(=O)n1N	-9%	-1%
O=C(Nc1ccccc1C(=O)OCC(=O)N1CCc2ccccc2C1)c1ccco1	13µM*	-5%
COc1cccc(-c2csc(N3CCN(Cc4ccccc4)CC3)n2)c1	-24%	-10%
COc1ccc(-c2cc(-c3cccs3)c(C#N)c(SCC(=O)NCc3ccccc3OC)n2)cc1	?	6%
NS(=O)(=O)c1cc(Br)c(N=Nc2ccc(O)c3ncccc23)c(Br)c1	-5%	6%
CCOC(=O)CN1C=C(c2ccc3ccccc3n2)C(C[N+](=O)[O-])c2ccccc21 (configuration not stated)	25µM*	-4%
Cc1ccc(CNc2nc(N)c([N+](=O)[O-])c(NCc3ccccc3)n2)cc1	?	-2%
O=C(c1ccc(COc2c(F)c(F)c(F)c(F)c2F)o1)N1CCN(Cc2ccc3c(c2)OCO3)CC1	?	28µM*
O=C(CSc1nnc(CNC(=O)c2c(F)cccc2Cl)o1)Nc1ccccc1F	-1%	-4%
Cc1ccc(/C=N/c2sc3c(c2C#N)CCC3)s1	-4%	-3%
Cc1cc(NC(=O)CSc2ncnc3sc4c(c23)CCC(C)C4)no1 (configuration not stated)	5µM*	5%
Cc1ccc(C)c(NC(=O)Cn2cc(S(=O)(=O)NC(C)C)c(S(=O)(=O)NC(C)C)c2)c1	2%	-3%
Cc1cc([N+](=O)[O-])ccc1-c1ccc(C2Nc3ccccc3C(=O)N2O)o1 (configuration not stated)	20µM*	-5%
O=C(C#Cc1cccc([N+](=O)[O-])c1)c1ccccc1	-21%	8.9µM*
Cc1ccc(S(=O)(=O)c2cn(CC(=O)Nc3ccc(C)c(Cl)c3)c3ccc(C)cc3c2=O)cc1	?	-3%
COc1ccccc1OCC(=O)NCCS(=O)(=O)N1CCN(c2ccccc2OC)CC1	?	0%

Bioassay records deposited in PubChem BioAssay by National Center for Advancing Translational Sciences (NCATS).
